# The antibiotic and cytotoxicity screens of Wong et al. (2023)
# Hit rate of the full screen: of about 39,000 compounds, about 3,300 (8.5%) were called active. This is one part of a sample in which actives are shown more often than they occur.
# Tested on: HepG2
# Experiment: cytotoxicity call (relative viability < 0.9)
# Conditions: 10 µM
row,SMILES,cytotoxicity call
1,COC(=O)C(CC#Cc1ccc2c(c1)[C@]1(C(=O)N2)[C@H](c2ccccc2OCCO)N2[C@H](c3ccccc3)[C@H](c3ccccc3)OC(=O)[C@H]2[C@@H]1C(=O)N1CCc2cc(OC)c(OC)cc2C1)C(=O)OC,inactive
2,C[C@H](CO)N1C[C@H](C)[C@@H](CN(C)Cc2ccccc2)OCCCC[C@H](C)Oc2ccc(NC(=O)NC3CCCCC3)cc2C1=O,inactive
3,CCCN1C(C)=C(C(=O)OC)[C@@H](c2cccc([N+](=O)[O-])c2)C(C(=O)ON2CCC(c3ccccc3)(c3ccccc3)CC2)=C1C,active
4,COc1ccc(S(=O)(=O)N(C)C[C@H]2Oc3ccc(NS(=O)(=O)c4cccs4)cc3C(=O)N([C@H](C)CO)C[C@H]2C)cc1,inactive
5,COc1cccc(CNC(=O)c2cc3c(c(-c4cccc(-c5ccncc5)c4)n2)[C@@H](CCO)N([S@@](=O)C(C)(C)C)C3)c1,inactive
6,COc1ccc(S(=O)(=O)N(C)C[C@@H]2Oc3ccc(NC(=O)CCCN(C)C)cc3CC(=O)N([C@H](C)CO)C[C@@H]2C)cc1,inactive
7,C[C@H]1CN([C@@H](C)CO)C(=O)c2cccc(NC(=O)C3CCCCC3)c2O[C@H]1CN(C)Cc1ccc(Cl)c(Cl)c1,inactive
8,C[C@@H]1CCCCO[C@@H](CN(C)S(=O)(=O)c2ccccc2)[C@H](C)CN([C@H](C)CO)C(=O)c2cc(NS(C)(=O)=O)ccc2O1,inactive
9,COc1cc2nc(N(C)CCCNC(=O)C3CCCO3)nc(N)c2cc1OC.Cl (stereo not drawn),inactive
10,CN(Cc1cc(Br)cc(Br)c1N)C1CCCCC1.Cl,inactive
11,CCOC(=O)c1c(CNCCN(CC)CC)n(-c2ccccc2)c2cc(Br)c(OC)cc12,active
12,CC(C)(C)NCC(O)COc1ccccc1C1CCCC1.O=S(=O)(O)O (stereo not drawn),active
13,COc1nn(C)cc1-c1n[nH]c(=S)n1C,inactive
14,C[C@@H]1CCCCO[C@H](CN(C)C(=O)Nc2ccccc2)[C@H](C)CN([C@H](C)CO)C(=O)c2cc(NC(=O)Nc3ccc(C(F)(F)F)cc3)ccc2O1,active
15,Cc1ccc(S(=O)(=O)N(C)C[C@H]2Oc3ncc(C#CCC(C)C)cc3C(=O)N([C@H](C)CO)C[C@@H]2C)cc1,inactive
16,CNC[C@@H]1OCCCC[C@H](C)Oc2ccc(NC(=O)Nc3ccc(C(F)(F)F)cc3)cc2C(=O)N([C@H](C)CO)C[C@H]1C,inactive
17,C[C@H]1CCCCO[C@H](CN(C)Cc2ccc3c(c2)OCO3)[C@@H](C)CN([C@@H](C)CO)C(=O)c2cc(NC(=O)Nc3ccc(F)cc3)ccc2O1,active
18,CC(C)NC(=O)Nc1ccc2c(c1)CC(=O)N([C@H](C)CO)C[C@@H](C)[C@@H](CN(C)Cc1ccc3c(c1)OCO3)O2,inactive
19,CCCCCCCCc1ccc(-c2ccc(C(=O)O)cc2)cc1,inactive
20,C[C@H](CO)N1C[C@H](C)[C@@H](CN(C)Cc2ccc(-c3ccccc3)cc2)Oc2ccc(NC(=O)Nc3cccc4ccccc34)cc2C1=O,inactive
21,Cc1ccc(S(=O)(=O)Nc2ccc3c(c2)CC(=O)N([C@H](C)CO)C[C@@H](C)[C@H](CN(C)C(=O)Nc2cccc4ccccc24)O3)cc1,inactive
22,C[C@H]1CN([C@@H](C)CO)C(=O)c2cc(C3=CCCC3)cnc2O[C@H]1CN(C)C(=O)c1ccc2c(c1)OCO2,active
23,Cl.O=c1n(CCCN2CCN(c3cccc(Cl)c3)CC2)nc2ccccn12,inactive
24,O=C(CCCl)NCCc1ccccc1,inactive
25,C[C@H]1CCCCO[C@@H](CN(C)C(=O)Nc2ccccc2)[C@@H](C)CN([C@@H](C)CO)C(=O)c2cc(NC(=O)Cc3ccccc3)ccc2O1,inactive

row,SMILES,cytotoxicity call
1,Cc1noc(C)c1S(=O)(=O)N(C)C[C@H]1Oc2ccc(NC(=O)Cc3cn(C)c4ccccc34)cc2CC(=O)N([C@@H](C)CO)C[C@H]1C,inactive
2,C[C@@H]1CCCCO[C@@H](CN(C)Cc2ccc(C(F)(F)F)cc2)[C@@H](C)CN([C@H](C)CO)C(=O)c2cc(NS(=O)(=O)c3ccccc3)ccc2O1,active
3,COc1ccc(N(C(=O)CSc2ncccn2)[C@@H](C(=O)NCCc2ccccc2)c2cccs2)cc1Cl,inactive
4,C[C@@H]1CCCCO[C@H](CN(C)C(=O)Cc2ccccc2)[C@H](C)CN([C@@H](C)CO)C(=O)c2cc(NC(=O)c3ccccc3)ccc2O1,inactive
5,C[C@@H]1CN([C@H](C)CO)C(=O)c2cc(NC(=O)Nc3cccc4ccccc34)ccc2O[C@@H](C)CCCCO[C@@H]1CN(C)Cc1ccc(C(=O)O)cc1,inactive
6,C[C@H](CO)N1C[C@H](C)[C@@H](CN(C)C)OCCCC[C@H](C)Oc2ccc(NC(=O)Nc3ccc(C(F)(F)F)cc3)cc2C1=O,inactive
7,C[C@@H]1CN([C@@H](C)CO)C(=O)c2cc(NC(=O)Cn3cnnn3)ccc2O[C@@H]1CN(C)C(=O)Nc1ccccc1,inactive
8,O=C(C[C@H]1C[C@H]2c3cc(NS(=O)(=O)c4ccc(F)cc4)ccc3O[C@H]2[C@H](CO)O1)NCc1cccnc1,inactive
9,C[C@@H]1CN([C@@H](C)CO)C(=O)Cc2cc(NC(=O)Cn3cnnn3)ccc2O[C@@H]1CN(C)C(=O)Nc1ccc2c(c1)OCO2,inactive
10,C[C@H]1CCCCO[C@@H](CN(C)C(=O)CCC(F)(F)F)[C@@H](C)CN([C@@H](C)CO)C(=O)c2cc(NS(=O)(=O)c3ccccc3)ccc2O1,inactive
11,COc1ccc(NC(=O)Nc2ccc3c(c2)CC(=O)N([C@@H](C)CO)C[C@@H](C)[C@@H](CN(C)Cc2ccc(Cl)c(Cl)c2)O3)cc1,active
12,Cc1ccc(S(=O)(=O)Nc2ccc3c(c2)CC(=O)N([C@@H](C)CO)C[C@H](C)[C@@H](CN(C)Cc2ccncc2)O3)cc1,inactive
13,O=C(C[C@@H]1CC[C@@H]2[C@H](COC[C@@H](O)CN2S(=O)(=O)c2ccccc2F)O1)N1CCC(Cc2ccccc2)CC1,inactive
14,C[C@H](CO)N1C[C@H](C)[C@@H](CN(C)S(=O)(=O)c2ccccc2)OCCCC[C@H](C)Oc2ccc(NC(=O)Nc3ccc(C(F)(F)F)cc3)cc2C1=O,inactive
15,S=c1cc(-c2ccccc2)oc(-c2ccccc2)c1,active
16,O=c1[nH]cc(S(=O)(=O)N2CCN(c3ccccc3F)CC2)c(=O)[nH]1,inactive
17,C[C@H](CO)N1C[C@H](C)[C@@H](CN(C)C(=O)N[C@H](C)c2ccccc2)OCc2ccccc2-c2c(n(C)c3ccccc23)C1=O,inactive
18,COc1ccc(CN(C)C[C@@H]2OCCCC[C@@H](C)Oc3ccc(NC(=O)Nc4ccc(F)cc4)cc3C(=O)N([C@@H](C)CO)C[C@@H]2C)cc1,inactive
19,C[C@@H]1CN([C@@H](C)CO)S(=O)(=O)c2ccc(C#Cc3ccccc3F)cc2O[C@@H]1CN(C)C(=O)c1ccc2c(c1)OCO2,active
20,COc1ccc([Si](C)(C)[C@@H]2[C@@H](CCn3cc([C@H](O)c4ccccc4)nn3)O[C@]3(C(=O)N(C)c4c(Br)cc(C)cc43)[C@H]2C)cc1,inactive
21,C[C@@H]1CN([C@H](C)CO)C(=O)c2cc(NS(=O)(=O)c3cn(C)cn3)ccc2O[C@@H]1CN(C)C(=O)Nc1ccc(F)cc1,inactive
22,COc1ccccc1CN(C)C[C@H]1OCc2ccccc2-c2c(n(C)c3ccccc23)C(=O)N([C@@H](C)CO)C[C@@H]1C,inactive
23,Clc1ccc(-c2cnc3ccc(-c4ccccc4)cn23)cc1,inactive
24,O=C(C[C@@H]1CC[C@H](NS(=O)(=O)c2ccccc2)[C@H](CO)O1)NCc1ccncn1,inactive
25,CN(C)CCCN1C(=O)[C@@]2(Cc3ccccc31)c1ccccc1C(=O)N(C1CCCCC1)[C@H]2c1ccc(CO)cc1,inactive

row,SMILES,cytotoxicity call
1,C[C@@H]1CN([C@@H](C)CO)C(=O)c2cc(NC(=O)Nc3ccc(F)cc3)ccc2O[C@H]1CN(C)CC1CCCCC1,inactive
2,C[C@@H]1CN([C@@H](C)CO)C(=O)c2cc(NC(=O)Nc3ccc4c(c3)OCO4)ccc2O[C@@H](C)CCCCO[C@H]1CN(C)C(=O)Nc1ccc(C(F)(F)F)cc1,inactive
3,COc1ccc2c3c([nH]c2c1)[C@H](CO)N(C[C@]13CCN(CC1)C(=O)c1ccccc1F)C(=O)Nc1ccc(cc1)F,inactive
4,O=C(CCCCCCC(=O)Nc1ccc([C@H]2O[C@@H](CSc3nc(-c4ccccc4)c(-c4ccccc4)o3)C[C@H](c3ccc([N+](=O)[O-])cc3)O2)cc1)NO,active
5,Cc1noc(C)c1NC(=O)Nc1ccc2c(c1)C(=O)N([C@@H](C)CO)C[C@H](C)[C@H](CN(C)C(=O)Nc1ccc3c(c1)OCO3)OCCCC[C@H](C)O2,inactive
6,Cn1cc(S(=O)(=O)Nc2ccc3c(c2)OCCO3)c(=O)n(C)c1=O,inactive
7,C[C@H]1CN([C@@H](C)CO)C(=O)CCCn2cc(nn2)CO[C@@H]1CN(C)Cc1ccc(C(=O)Nc2ccccc2N)cc1,inactive
8,CC(C)CC#Cc1ccc2c(c1)O[C@@H](CN(C)C(=O)C1CCOCC1)[C@@H](C)CN([C@@H](C)CO)S2(=O)=O,inactive
9,C[C@@H](CN1CCCCC1)C(=O)NN,inactive
10,C[C@@H]1CCCCO[C@@H](CN(C)S(=O)(=O)c2cccs2)[C@@H](C)CN([C@@H](C)CO)C(=O)c2cc(NS(=O)(=O)c3ccc(Cl)cc3)ccc2O1,active
11,CN1CCN(C(=O)C[C@@H]2CC[C@@H](NC(=O)Cc3ccccn3)[C@@H](CO)O2)CC1,inactive
12,COc1ccc(NC(=O)Nc2ccc3c(c2)C(=O)N([C@H](C)CO)C[C@H](C)[C@@H](CN(C)Cc2ccc(C(F)(F)F)cc2)OCCCC[C@@H](C)O3)cc1,inactive
13,C[C@@H]1CN([C@@H](C)CO)C(=O)c2cc(NC(=O)Nc3cccc4ccccc34)ccc2O[C@@H]1CN(C)Cc1ccncc1,inactive
14,CCCC#Cc1ccc2c(c1)O[C@@H](CN(C)S(=O)(=O)c1cccc(F)c1)[C@@H](C)CN([C@@H](C)CO)S2(=O)=O,inactive
15,C[C@H](CO)N1C[C@H](C)[C@@H](CN(C)C(=O)Nc2ccc3c(c2)OCO3)Oc2ncc(-c3ccncc3)cc2C1=O,inactive
16,COc1ccc(S(=O)(=O)Nc2ccc3c(c2)CC(=O)N([C@@H](C)CO)C[C@H](C)[C@@H](CN(C)Cc2ccncc2)O3)cc1,inactive
17,COc1ccc(NC(=O)N(C)C[C@H]2OCCCC[C@H](C)Oc3ccc(NC(=O)Cc4ccccc4)cc3C(=O)N([C@@H](C)CO)C[C@H]2C)cc1,inactive
18,C[C@H](CO)N1C[C@H](C)[C@H](CN(C)Cc2ccc(Oc3ccccc3)cc2)Oc2c(NC(=O)NC3CCCCC3)cccc2C1=O,active
19,C[C@H](CO)N1C[C@H](C)[C@H](CN(C)C(=O)CN2CCOCC2)Oc2ncc(/C=C/c3ccccc3)cc2C1=O,inactive
20,Cc1ccc(S(=O)(=O)N(C)C[C@H]2OCCCC[C@H](C)Oc3ccc(NC(=O)Nc4cccc5ccccc45)cc3C(=O)N([C@H](C)CO)C[C@H]2C)cc1,inactive
21,C[C@@H]1CN([C@H](C)CO)C(=O)c2cc(NS(C)(=O)=O)ccc2O[C@@H](C)CCCCO[C@H]1CN(C)CC1CC1,inactive
22,COC1=C(OC)C(=O)C(C/C=C(\C)CC/C=C(\C)CC/C=C(\C)CC/C=C(/C)CC/C=C(\C)CC/C=C(\C)CC/C=C(\C)CC/C=C(\C)CC/C=C(\C)CCC=C(C)C)=C(C)C1=O,inactive
23,C[C@@H]1CN([C@@H](C)CO)C(=O)Cc2cc(NC(=O)Nc3ccc(C(F)(F)F)cc3)ccc2O[C@H]1CN(C)C(=O)Nc1ccc(F)cc1,inactive
